# From ChEMBL document CHEMBL3988442, “University of Dundee, Small-Polar-MMV Screening Library” (2021)
# The whole screen tested about 69,000 compounds, of which about 950 (1.4%) showed an effect of 50% or more. The sample holds strong results, similar compounds and a random draw of the others, so the mix is not that of the screen.
# System: Mycobacterium tuberculosis
# Test: Cornell M. t heat shock assay; note: in the data most compounds retested in dose-response had high values
# Assay type: functional, organism-based
# Set-up: dose or concentration left out as unconfirmed
row,SMILES,Percent Effect [%]
1,CCn1nc(CC(C)C)cc1C(=O)NCCCOC,92.73
2,N#CCCN(CCC#N)C(=O)c1ccc(OCC2CC2)cc1,94.69
3,O=C(O)C(F)(F)F.O=C([C@@H]1C[C@@H]2CCN(Cc3ccc4c(c3)OCO4)C[C@@H]2O1)N1CCCC1,-15.24
4,O=C(O)C(F)(F)F.O=C(O)C(F)(F)F.O=C(c1ccco1)N1C[C@@H]2OCCN(CCN3CCCC3)[C@@H]2C1,-4.474
5,O=C(O)C(F)(F)F.O=C1N(Cc2cccnc2)CCC12CCCN(c1ncc(F)cn1)C2 (stereo unspecified),4.445
6,CC(C)N1CCCC(CN(C)c2ccc(Cn3ccnc3)cn2)C1 (stereo unspecified),-4.084
7,COCCN(C/C=C/c1ccccc1)Cc1ncc[nH]1,14.48
8,CN(C)S(=O)(=O)NCc1cccnc1Oc1ccccc1F,7.179
9,Cn1cc(CN2C[C@@H]3COC[C@]3(CNC(=O)c3ccccc3)C2)cn1.O=C(O)C(F)(F)F,-17.03
10,Cn1ccnc1C(NCc1ccc(Br)cc1)c1ccccc1 (stereo unspecified),112.1
11,COc1cc(C2CC(=O)c3c(O)cc(O)cc3O2)ccc1O (stereo unspecified),5.655
12,O=C(NCc1ccccn1)[C@]12COC[C@H]1CN(Cc1cccnc1)C2.O=C(O)C(F)(F)F.O=C(O)C(F)(F)F.O=C(O)C(F)(F)F,-8.191
13,CC(C)NC(=O)N1CCc2ncnc(-c3ccncc3)c2CC1.O=C(O)C(F)(F)F,36.54
14,CSc1nc(N)c2c(n1)N=C1COC(O)=C1C2c1cccc(O)c1 (stereo unspecified),4.116
15,Cc1ccc(N2CCO[C@H]3CN(Cc4cccnc4)C[C@H]32)nn1.O=C(O)C(F)(F)F.O=C(O)C(F)(F)F.O=C(O)C(F)(F)F,-30.09
16,CCn1c(CN(C)C)nnc1C1CCN(c2nccc(NC)n2)CC1,-31.54
17,Cc1cc(N2CCN(Cc3cn(C)nc3C)CC2)cc(C2CCCN2)n1.Cl (stereo unspecified),-11.47
18,O=C(O)C(F)(F)F.c1cnc(N2CCO[C@H]3CN(CC4CCC4)C[C@H]32)cn1,6.326
19,Fc1cccc(CN2C[C@@H]3CN(Cc4ccccn4)C[C@@H]3C2)c1.O=C(O)C(F)(F)F.O=C(O)C(F)(F)F,35.12
20,CC(C)c1nc(CN2CCc3onc(-c4cccc(F)c4)c3C2)no1,35.68
21,O=C(c1ccoc1)N1CCc2ncnc(NCc3ccccn3)c2CC1,62.71
22,COCCN1CCC2(CC1)CC(NCc1ccc(C)s1)c1ccccc12.O=C(O)C(F)(F)F.O=C(O)C(F)(F)F (stereo unspecified),1.76
23,CS(=O)(=O)N[C@@H]1CCO[C@]2(CCN(C(=O)c3cnccn3)C2)C1,9.518

row,SMILES,Percent Effect [%]
1,COC(=O)N1CCC(Nc2cccc(F)c2C#N)CC1,83.06
2,CN(Cc1nc2ccccc2c(=O)[nH]1)C[C@@H]1CCCN2CCCC[C@H]12,44.63
3,CCCc1nn(Cc2ccc(Br)s2)c(=O)o1,31
4,CC(C)Oc1cccc(CN2CCC(C(C)N3CCOCC3)CC2)c1 (stereo unspecified),91.46
5,O=C1CN(C(=O)c2ccc(F)cc2)CC(O)CN1Cc1cccs1 (stereo unspecified),62.26
6,CC(C)=CCN1C(=O)[C@H]2CC[C@@H]1CN(Cc1cccnc1N)C2,105.7
7,CN1CC(=O)N(c2cccc(F)c2)CC12CCN(Cc1cnn(C)c1)C2.O=C(O)C(F)(F)F.O=C(O)C(F)(F)F (stereo unspecified),-4.947
8,Cc1cc(C(=O)N2CCN(c3nc4c(C(C)C)cccc4s3)CC2)on1,-0.7761
9,CN(C)C(=O)Cn1c(C2CC2)c(CN2CCC(O)CC2)c2cccnc21.Cl,-13.49
10,CC(C)NC(=O)CC1COC2(CCN(Cc3ccsc3)CC2)C1.O=C(O)C(F)(F)F (stereo unspecified),-6.674
11,CCc1ccc(CN2CCN(c3ccc(Cl)nn3)CC2)nc1,15.06
12,Cc1nocc1C(=O)N1CCOC2(COCCN(C(C)C)C2)C1.O=C(O)C(F)(F)F (stereo unspecified),1.76
13,CC(C)OCCCN(Cc1ccncc1)Cc1cc(F)ccc1F.Cl,-8.981
14,Cc1ccc(Cl)cc1N1CCC(CNC(=O)CCn2ccnn2)C1 (stereo unspecified),62.44
15,Cc1cccc(C(=O)N2CCC[C@]3(C[C@@H](OCC4CC4)CO3)C2)n1.O=C(O)C(F)(F)F,5.615
16,CCc1cnc(CN(C)C2CCN(CC(=O)Nc3nccs3)C2)o1 (stereo unspecified),61.16
17,Cc1ccc(N2CC[C@@H]3[C@@H]2CCN3Cc2ccsc2)nn1.O=C(O)C(F)(F)F.O=C(O)C(F)(F)F,-10.53
18,CCn1c(NCc2ccccn2)nc2c(C)nn(C)c2c1=O,-10.12
19,Cc1ccc(CN2CCC[C@@H]3CN(C(=O)c4ccco4)C[C@@H]32)s1.O=C(O)C(F)(F)F,-26.86
20,Cc1cccc(CN2CCCC2c2cccc(CCC(=O)O)n2)c1 (stereo unspecified),-20.44
21,Cc1ccc(CN2C[C@@H](OCc3ccccn3)[C@H]3COC[C@H]32)o1.O=C(O)C(F)(F)F.O=C(O)C(F)(F)F,4.099
22,O=c1oc2ccccc2n1CCN(CC1CCOC1)C1CC1 (stereo unspecified),-26.82
23,CC(OCC1CC1)C(=O)Nc1ccn(Cc2ccccc2)n1 (stereo unspecified),-11.4

row,SMILES,Percent Effect [%]
1,CN(C)S(=O)(=O)N1CC[C@]2(C[C@@H](Oc3ncccc3F)CO2)C1.O=C(O)C(F)(F)F,7.547
2,COCCN(CCOC)C(=O)c1cn(C(C)(C)C)c2ncccc12,20.52
3,Cc1csc(NC(=O)c2cnc(C3CCCN(C)C3)cn2)n1 (stereo unspecified),23.5
4,CC(C)Cc1nc(-c2ccnc(N3CCNCC3)n2)no1.Cl.Cl,-11.54
5,COCC1CN(CC2CC2)Cc2nn(CC3CC3)cc21.O=C(O)C(F)(F)F (stereo unspecified),-19.88
6,Cc1noc(C)c1CCC(=O)NCCc1cccs1,11.5
7,CCN1Cc2nccn2CC(COCc2csc(C)n2)C1.O=C(O)C(F)(F)F.O=C(O)C(F)(F)F (stereo unspecified),34.39
8,CCC(C)N1CCC2(CC1)CN(c1cncnc1)C(=O)CO2.O=C(O)C(F)(F)F (stereo unspecified),-21.63
9,COc1cccc(-c2nc(CNC(C)Cn3cccn3)cs2)c1 (stereo unspecified),89.4
10,O=C(NC[C@]12COC[C@H]1CN(Cc1ccco1)C2)c1ccccc1.O=C(O)C(F)(F)F,-18.08
11,O=C(O)C(F)(F)F.O=C(O)C(F)(F)F.O=C(O)C(F)(F)F.c1cnn(C[C@@H]2C[C@@H]3CN(CC4CC4)CC[C@@H]3N2c2nccs2)c1,-5.195
12,c1ccc(CO[C@@H]2CN(Cc3ccoc3)[C@@H]3COC[C@@H]32)nc1,52.89
13,O=C(c1ccccc1)N1C[C@@H]2CC[C@H](C1)N(S(=O)(=O)c1cccnc1)C2,-19.46
14,CC(c1ccccc1Cl)N(C)Cc1nc2c(cnn2C)c(=O)[nH]1 (stereo unspecified),-6.582
15,Cc1cnn(CCNCc2nc(-c3ccsc3)oc2C)c1,-4.227
16,CCN1CCC2(CCC(=O)N2Cc2cccc(C)n2)CC1.O=C(O)C(F)(F)F.O=C(O)C(F)(F)F,-30.9
17,Cn1ccc(NC(=O)CN2C[C@H]3CC[C@@H]2CN(Cc2ccccn2)C3)n1,-21.74
18,CN(C)CCN1CCCC12CCN(C(=O)c1ccco1)CC2.O=C(O)C(F)(F)F.O=C(O)C(F)(F)F,-2.887
19,CC(N)Cc1ccccc1Sc1ccccc1.O=C(O)/C=C\C(=O)O (stereo unspecified),31.83
20,CC(C)(C)c1ncc(CNc2ccccc2Cn2cncn2)s1,-19.95
21,CC(C)CC(=O)N1CC(=O)N(Cc2ccco2)CC(O)C1 (stereo unspecified),14.12
22,Cc1ccc2c(c1)C(NCc1nccn1Cc1ccccc1)CCCO2 (stereo unspecified),102
23,Cn1cccc1C(=O)N1C[C@H]2CN(Cc3cccs3)C[C@H]2C1.O=C(O)C(F)(F)F,-10.6

row,SMILES,Percent Effect [%]
1,COc1ncc(NCc2ccsc2)cc1C(N)=O,-17.59
2,O=C(O)C(F)(F)F.O=C(O)C(F)(F)F.O=C(O)C(F)(F)F.c1ccc(COC[C@H]2CC[C@H]3[C@H](CCN3Cc3ccccn3)O2)nc1,4.762
3,Cn1c(CCN2CCN(CCc3ccccc3)CC2)nc2ccccc21,5.82
4,CC(Nc1nc(-c2ccccc2)nc2c1CCNCC2)c1cccnc1 (stereo unspecified),73.2
5,CC(C)(C)c1n[nH]cc1CNC1CCC(C(F)(F)F)CC1.Cl (stereo unspecified),-43.27
6,CCC(=O)N1CCC2(CC1)CN(CCO)Cc1ccccc12.O=C(O)C(F)(F)F,-19.17
7,Cl.c1cnc2c(c1)cc([C@@H]1CCCO1)n2CCN1CCCCC1,-17.62
8,O=C(c1ccccn1)N1CCc2c(nc(-c3ccncc3)[nH]c2=O)C1,-10.2
9,Cc1cccc(-c2ccc(C(=O)N3CCSCC3)c(=O)[nH]2)c1,96.07
10,Cc1ncsc1C(=O)N1CCCCC1c1cc2nc(C)c(C)c(O)n2n1 (stereo unspecified),-18.91
11,Cc1ccc(CN2CCn3c(CNC(=O)c4cccn4C)cnc3C2)s1.O=C(O)C(F)(F)F,7.209
12,CC(C)(C)c1cc(NC(=O)CN2CCCCC2Cn2cncn2)on1 (stereo unspecified),-1.6
13,Cc1cc(N(C)Cc2cc(C)on2)n2nc(C)c(C)c2n1,82.43
14,COc1ccc(C(CNS(=O)(=O)c2cn(C)nc2C)N2CCCC2)cc1.Cl (stereo unspecified),-8.275
15,O=C(c1cccnc1O)N1CCC2(CCCO2)CC1,-109.6
16,CC(C)N1CCN(C(=O)c2csc3nc(-c4ccc(Cl)cc4)cn23)CC1,2.331
17,Cc1cnc(CN(C)C2CCN(Cc3nc4ccccc4o3)C2)o1 (stereo unspecified),-16.63
18,CC(C)c1nn(C)cc1CNCc1ccnc(N(C)C)c1.Cl,-35.39
19,O=C(NCCc1cccc(Cl)c1)C1CCOCC1,-3.977
20,CCN(CC)c1ccc2ccc(C(=O)O)cn12,4.754
21,CNc1cc(C2CCCNC2)nc(C)n1.Cl.Cl (stereo unspecified),-17.65
22,Cl.c1ccc(CNc2cc(C3CCCNC3)ccn2)nc1 (stereo unspecified),18.31
